The values that follow come from PubChem BioAssay (Tox21).

Values joined by “and” are separate entries in the source; they are usually repeats but may differ in a detail not shown here. Identical values can stand only once. Inconclusive results are not listed. Some compounds were tested as several samples or in several runs, with calls that do not always agree. Active and inactive are the calls of the source. Unless noted, calls come from the whole dose curve; as a rule, active = well fitted curve in the direction sought with a large enough effect in the repeat runs; inconclusive = weak or mixed curves; inactive = no such curve, though single readings can be large; an effect the other way counts as inactive or inconclusive.

Experiment [1] in a line: qHTS assay to identify small molecule antagonists of the thyroid receptor (TR) signaling pathway - cell viability counter screen (AID 743064). Note: nearly all actives have a fitted effect of over 50% in size. The method, boiled down:
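Viability of T3-stimulated (1 nM final) GH3.TRE-Luc cells is measured by CellTiter-Fluor fluorescence after 23.5 h compound exposure at 37 °C plus 30 min reagent incubation.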

Experiment [2] can be described thus: qHTS assay to identify small molecule antagonists of the thyroid receptor (TR) signaling pathway (AID 743065). Note: nearly all actives have a fitted effect of over 55% in size. The method, boiled down:
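GH3.TRE-Luc rat pituitary cells (two TREs driving luciferase) were dosed with compound, then stimulated with 1 nM T3 (final) for 23.5 h at 37 C. ONE-Glo luminescence was the read-out, with CellTiter-Fluor fluorescence as the cytotoxicity counter-screen.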

The subject of experiment [3] is thyroid hormone receptor (rat, GH3 cells). As to the kind of experiment: qHTS assay to identify small molecule agonists of the thyroid receptor (TR) signaling pathway (AID 743066; calls by dose curve).
Experiment [4] concerns the target Estrogen receptor (Homo sapiens) (UniProt P03372). As to the kind of experiment: qHTS assay to identify small molecule antagonists of the estrogen receptor alpha (ER-alpha) signaling pathway (AID 743069; active = well fitted curve in the direction sought with a large enough effect in the signal ratio in the repeat runs, not every such curve was filed as active; the % refers to the signal ratio). The method in brief: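 In this cell-based reporter format, GripTite HEK293 cells harbouring ER-alpha-UAS-bla were grown overnight with 2% charcoal-stripped FBS, dosed with DMSO-dissolved compounds, then challenged with 17beta-estradiol. After 18 hr at 37C, beta-lactamase activity was detected by FRET fluorescence.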

A short description of experiment [5]: qHTS assay to identify small molecule antagonists of the estrogen receptor alpha (ER-alpha) signaling pathway - cell viability counter screen (AID 743074; calls by dose curve; note: nearly all actives have a fitted effect of over 45% in size).
Experiment [6] concerns the target Estrogen receptor (Homo sapiens) (UniProt P03372). The experiment in a line: qHTS assay to identify small molecule agonists of the estrogen receptor alpha (ER-alpha) signaling pathway (AID 743075; calls by dose curve; note: potency is the fitted concentration of half-maximal effect).
The target is the same in experiment [7]. As to the kind of experiment: qHTS assay to identify small molecule agonists of the estrogen receptor alpha (ER-alpha) signaling pathway using the BG1 cell line (AID 743079). Note: nearly all actives have a fitted effect of over 20% in size. Note: potency is the fitted concentration of half-maximal effect. As to conditions: BG1Luc4E2 cells, ERE-luciferase agonist, 22 h; activation: at 70.3 µM (top of the series) unless noted.
A short description of experiment [8]: qHTS assay to identify small molecule antagonists of the estrogen receptor alpha (ER-alpha) signaling pathway using the BG1 cell line - cell viability counter screen (AID 743081).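 Note: compound given together with 17beta-estradiol as the ER stimulus; nearly all actives have a fitted effect of over 45% in size.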
The target of experiment [9] is Aromatase (Homo sapiens) (UniProt P11511). The experiment in a line: qHTS assay to identify aromatase inhibitors (AID 743083). Note: nearly all actives have a fitted effect of over 55% in size.
Experiment [10] can be described thus: qHTS assay to identify small molecule antagonists of the estrogen receptor alpha (ER-alpha) signaling pathway using the BG1 cell line (AID 743080; calls by dose curve;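 note: BG1 cells stimulated with 17beta-estradiol alongside compound; nearly all actives have a fitted effect of over 25% in size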). The method, boiled down:
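BG1-Luc-4E2 cells (endogenous full-length ER-alpha, stable 4×ERE-luciferase) were starved 5 days in phenol-red-free medium with 10% charcoal-stripped FBS, plated 24 h, then given compound plus 17beta-estradiol for 21.5 h at 37 C; ONE-Glo luminescence read after 30 min.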

Chain of Estrogen receptor (Homo sapiens) (P03372 whole entry, looked up): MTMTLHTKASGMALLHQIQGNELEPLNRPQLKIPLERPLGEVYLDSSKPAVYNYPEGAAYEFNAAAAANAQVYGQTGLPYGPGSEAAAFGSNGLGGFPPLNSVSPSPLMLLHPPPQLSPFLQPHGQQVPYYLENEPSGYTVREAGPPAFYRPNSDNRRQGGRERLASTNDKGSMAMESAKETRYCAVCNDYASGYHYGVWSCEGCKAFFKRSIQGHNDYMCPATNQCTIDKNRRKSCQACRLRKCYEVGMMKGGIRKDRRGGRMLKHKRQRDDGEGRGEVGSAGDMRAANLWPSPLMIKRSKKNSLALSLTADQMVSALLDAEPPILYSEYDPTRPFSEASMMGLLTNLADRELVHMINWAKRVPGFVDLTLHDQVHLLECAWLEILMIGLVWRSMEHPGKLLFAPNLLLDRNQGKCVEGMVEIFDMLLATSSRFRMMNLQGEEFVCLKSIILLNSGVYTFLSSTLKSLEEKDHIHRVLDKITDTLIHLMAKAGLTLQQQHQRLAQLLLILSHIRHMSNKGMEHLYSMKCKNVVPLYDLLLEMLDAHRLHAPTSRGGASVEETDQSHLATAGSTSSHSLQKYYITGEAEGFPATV
Chain of Aromatase (Homo sapiens) (P11511 whole entry, looked up): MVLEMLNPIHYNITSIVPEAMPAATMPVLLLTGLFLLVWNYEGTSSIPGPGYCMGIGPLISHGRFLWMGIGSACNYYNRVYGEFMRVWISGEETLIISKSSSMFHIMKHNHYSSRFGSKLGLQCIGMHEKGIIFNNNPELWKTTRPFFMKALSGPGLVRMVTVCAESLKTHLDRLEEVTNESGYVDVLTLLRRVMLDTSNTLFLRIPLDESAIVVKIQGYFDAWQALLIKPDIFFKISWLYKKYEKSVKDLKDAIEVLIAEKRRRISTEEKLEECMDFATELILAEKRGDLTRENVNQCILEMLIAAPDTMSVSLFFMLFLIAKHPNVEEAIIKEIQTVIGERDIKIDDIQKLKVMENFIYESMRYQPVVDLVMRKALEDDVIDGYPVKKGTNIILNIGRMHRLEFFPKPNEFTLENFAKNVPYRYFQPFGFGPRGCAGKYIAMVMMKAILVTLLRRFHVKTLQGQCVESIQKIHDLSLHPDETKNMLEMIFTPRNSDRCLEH

In the case of `OCC(O)CS` (stereo not given), the Potency result in [1], in [2], in experiment [3], in [4], in [5] and in [6] was “inactive” throughout. In addition, the Potency entry in experiment [8] and in experiment [9] was “inactive” in each case. The Potency in experiment [7] was 11.9 µM (active) and inactive.

As to `CCCCCCCC(=O)O`, the Potency entry in [1], in experiment [2], in [3], in [4], in experiment [5] and in experiment [6] was “inactive” throughout. Moreover, the Potency result in experiment [7], in experiment [8] and in experiment [9] was “inactive” throughout.

Turning to `C1CCCNCC1`, the Potency result in [1], in [2], in experiment [3], in experiment [4], in experiment [5] and in experiment [6] was “inactive” throughout. The Potency entry in experiment [7], in experiment [10], in experiment [8] and in experiment [9] was “inactive” each time.

On to `N#CCC(=O)O`, for which the Potency result in experiment [1], in [2], in experiment [3], in [4], in experiment [5] and in experiment [6] was “inactive” throughout. The Potency result in experiment [7], in experiment [10], in experiment [8] and in [9] was “inactive” in each case.

In the case of `O=C1CCCCCCCCCCC1`, the Potency entry in experiment [1], in [2], in experiment [3], in experiment [4], in experiment [5] and in [6] was “inactive” throughout. Besides, the Potency result in experiment [7], in [8] and in experiment [9] was “inactive” throughout.

On to `Cc1cc(C)c(O)c(C)c1`, for which the Potency entry in experiment [1], in experiment [2], in experiment [3], in [4], in [5] and in experiment [6] was “inactive” each time. Further, the Potency entry in experiment [7], in experiment [10], in [8] and in [9] was “inactive” throughout.

As to `O=[N+]([O-])c1ccccc1C(F)(F)F`, the Potency entry in experiment [1], in [2], in experiment [3], in experiment [4], in [5] and in [6] was “inactive” in each case. The Potency result in experiment [7], in experiment [10], in experiment [8] and in [9] was “inactive” throughout.

Consider `CC1(C)C(=O)N(Cl)C(=O)N1Cl`, for which the Potency entry in [1], in experiment [2], in experiment [3], in [4], in [5] and in [6] was “inactive” in each case. The Potency entry in experiment [8] and in experiment [9] was “inactive” throughout. Further, in experiment [7], the Potency is 77 µM (active) and inactive.

With `CCCCC(=O)O`, the Potency result in experiment [1], in experiment [2], in experiment [3], in experiment [4], in experiment [5] and in experiment [6] was “inactive” each time. The Potency entry in [10], in experiment [8] and in experiment [9] was “inactive” each time. The Potency entry in experiment [7] is “inactive and 49.1 µM (active)”.

With `COc1ccc([C@@H]2CC(=O)c3c(O)cc(O[C@@H]4O[C@H](CO[C@@H]5O[C@@H](C)[C@H](O)[C@@H](O)[C@H]5O)[C@@H](O)[C@H](O)[C@H]4O)cc3O2)cc1OC`, the Potency result in [1], in experiment [2], in experiment [3], in [4], in experiment [5] and in experiment [6] was “inactive” throughout. Besides, the Potency result in experiment [7], in experiment [8] and in experiment [9] was “inactive” in each case.

For `CN1CCCC1=O`, the Potency result in experiment [1], in experiment [2], in experiment [3], in experiment [4], in [5] and in [6] was “inactive” throughout. For the same compound, the Potency entry in experiment [7], in experiment [8] and in experiment [9] was “inactive” in each case.

Turning to `Nc1cccc(N)n1`, the Potency entry in [1], in [2], in experiment [3], in experiment [4], in [5] and in [6] was “inactive” each time. In addition, the Potency result in experiment [7], in experiment [8] and in [9] was “inactive” in each case.

In the case of `Cc1ccncc1`, the Potency result in experiment [1], in experiment [2], in experiment [3], in experiment [4], in experiment [5] and in experiment [6] was “inactive” each time. Further, the Potency result in experiment [7], in [10], in experiment [8] and in [9] was “inactive” each time.

For the compound `CC(C)(CO)CO`, the Potency entry in experiment [1], in [2], in [3], in experiment [4], in experiment [5] and in [7] was “inactive” throughout. Besides, the Potency result in experiment [10], in experiment [8] and in [9] was “inactive” throughout. Besides, the Potency entry in [6] is “inactive and 43.7 µM [activator] (active)”.

With `CN=C(NC#N)NCCSCc1nc[nH]c1C`, the Potency entry in [1], in experiment [2], in experiment [3], in [4], in experiment [5] and in experiment [6] was “inactive” in each case. The Potency entry in experiment [7], in experiment [10], in experiment [8] and in experiment [9] was “inactive” each time.

As to `NC(N)=S`, the Potency result in [1], in [2], in [3], in [4], in [6] and in [7] was “inactive” throughout. In addition, the Potency entry in experiment [10], in experiment [8] and in experiment [9] was “inactive” each time.

With `Clc1cccc(Cl)c1NC1=NCCN1`, the Potency entry in [1], in experiment [2], in experiment [3], in experiment [5], in [8] and in [9] was “inactive” throughout.

For the compound `CCCCCNCCCCC`, the Potency result in [1], in experiment [2], in experiment [3], in [5], in experiment [8] and in experiment [9] was “inactive” each time.

In the case of `C=C1C[C@]23C[C@@]1(O)CC[C@H]2[C@@]12C=C[C@H](O)[C@@](C)(C(=O)O1)[C@H]2[C@@H]3C(=O)O`, the Potency entry in experiment [1], in experiment [2], in [3], in experiment [5], in experiment [8] and in experiment [9] was “inactive” throughout.

Turning to `Cc1ccc([N+](=O)[O-])cc1N`, the Potency result in experiment [1], in experiment [2], in experiment [3], in [4], in [6] and in experiment [7] was “inactive” in each case. In addition, the Potency result in [10], in experiment [8] and in experiment [9] was “inactive” in each case.

As for `OCc1ccc(Cl)cc1Cl`, the Potency entry in experiment [1], in experiment [2], in experiment [3], in experiment [5], in experiment [8] and in [9] was “inactive” each time.

Turning to `COc1ccccc1[N+](=O)[O-]`, the Potency result in experiment [1], in experiment [2], in experiment [3], in experiment [5], in experiment [8] and in [9] was “inactive” in each case.

As to `CCCCCCCCCCCCCC(=O)O`, the Potency result in experiment [1], in experiment [2], in [3], in experiment [4], in experiment [6] and in [7] was “inactive” throughout. In addition, the Potency entry in experiment [10], in [8] and in experiment [9] was “inactive” in each case.

On to `CC/C(C)=N/O`, for which the Potency entry in [1], in experiment [2], in experiment [3], in experiment [5] and in experiment [8] was “inactive” in each case.

Turning to `O=C(O)Cc1c[nH]c2ccccc12`, the Potency entry in experiment [1], in experiment [2], in [3], in [5] and in experiment [8] was “inactive” each time.
